The supplement of paper PMC10933113
Counter-ions that a name gives are not always drawn. ± gives the uncertainty stated by the source.

These compounds were tested on THP-1 (assay: CD54 surface expression induction over DMSO control (% over DMSO); higher = stronger dendritic cell activation). Conditions: exposure time: 24 h.
Protocol: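 hCLAT-like CD54 and CD86 surface expression on THP1 cells after 24 h exposure at a single concentration (highest non-cytotoxic concentration, or 100-200 µM if not cytotoxic). Flow cytometry (iQue) was run on 5,000 live cells.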

Compound	CD54 surface expression induction
C[n+]1cc2c3c(ccc2c2ccc4cc5c(cc4c21)OCO5)OCO3 [Sanguinarine] (10 µM)	36 ± 5.9
CC[C@@]1(O)C(=O)OCc2c1cc1n(c2=O)Cc2c-1nc1ccccc1c2/C=N/OC(C)(C)C [Gimatecan] (10 µM)	-15.7 ± 5
C=C1CC[C@H](O)C/C1=C/C=C1\CCC[C@]2(C)[C@@H]([C@H](C)/C=C/[C@H](C)C(C)C)CC[C@@H]12 [Ergocalciferol*] (100 µM)	108 ± 7.2
Clc1ccccc1-c1nc(-c2ccncc2)no1 [Pifexole] (100 µM)	-5.59 ± 1.4
Oc1c(Br)cc(Br)c2cccnc12 [Broxyquinoline] (100 µM)	49.3 ± 18
COc1cc(/C=C2\CCC/C(=C\c3ccc(O)c(OC)c3)C2=O)ccc1O [Cyclovalone] (10 µM)	-1.01 ± 3
Cn1sccc1=O [2-Methyl-4-isothiazolin-3-one hydrochloride] (10 µM)	-19.5 ± 27
COc1ccc(-c2cc(=S)ss2)cc1 [Anethole trithione] (100 µM)	-12.4 ± 13
CC(=O)Oc1ccc(C(c2ccc(OC(C)=O)cc2)c2ccccn2)cc1 [Bisacodyl] (100 µM)	-7.9 ± 29
O=C(OCc1ccccc1)c1ccc(O)cc1 [Benzylparaben] (100 µM)	-6.45 ± 0.19
CCc1oc2ccccc2c1C(=O)c1cc(I)c(O)c(I)c1 [Benziodarone] (100 µM)	-0.07 ± 0.74
O=C1Nc2ccccc2C1(c1ccc(O)cc1)c1ccc(O)cc1 [Oxyphenisatin] (100 µM)	15.6 ± 12
COc1cc(C(C)C)c2c(c1)S(=O)(=O)N(COc1cc(=O)n3cccc(OCCN4CCCCC4)c3n1)C2=O (100 µM)	61 ± 55
S=C(NC1CCCCC1)NC1CCCCC1 [N,N'-Dicyclohexylthiourea] (10 µM)	-7.65 ± 5.2
c1ccc2cc3c(ccc4ccccc43)cc2c1 [Benz(a)anthracene] (200 µM)	-2.28 ± 4.7
C/C=C/C=C/CCCCCCCO [Codlelure] (200 µM)	-18.9 ± 4
CN(C)c1ccc(SC#N)cc1 [4-(Dimethylamino)phenylthiocyanate] (10 µM)	-9.74 ± 4.1
COc1ccc(C(=O)c2ccc(C)cc2)c(O)c1 [Mexenone] (300 µM)	-5.78 ± 3.4
Nc1ccccc1N [1,2-Phenylenediamine*] (200 µM)	161 ± 20
COC(=O)CCCCCCCC(=O)OC [Dimethyl nonanedioate] (200 µM)	-1.14 ± 2.1

Compound	CD54 surface expression induction
CC(C)(C)c1ccc(C(=O)CCCCl)cc1 [4'-Tert-butyl-4-chlorobutyrophenone] (100 µM)	-1.36 ± 1.9
CCOc1ccc2nc(S(N)(=O)=O)sc2c1 [Ethoxzolamide] (200 µM)	3.81 ± 6
COc1cc(Nc2c(C#N)cnc3cc(OCCCN4CCN(C)CC4)c(OC)cc23)c(Cl)cc1Cl [Bosutinib] (100 µM)	-7.93 ± 2.6
CO[C@@]12[C@H](COC(N)=O)C3=C(C(=O)C(C)=C(N)C3=O)N1C[C@@H]1N[C@@H]12 [Mitomycin C] (100 µM)	55.6 ± 52
CC(C)CC(NC(=O)OCC1c2ccccc2-c2ccccc21)C(=O)O (stereo in doubt) [N-(9-Fluorenylmethoxycarbonyl)-L-leucine] (100 µM)	-11.5 ± 0.49
CCCSS/C(CCO)=C(/C)N(C=O)Cc1cnc(C)nc1N [Prosultiamine] (10 µM)	-0.63 ± 2.5
CCOC(=O)CCC(=O)OCC [Diethyl butanedioate] (200 µM)	-4.24 ± 4.1
Nc1ncn([C@@H]2O[C@H](CO)[C@@H](O)[C@H]2O)c(=O)n1 [5-Azacytidine] (10 µM)	-4.02 ± 3.5
CCCCc1ccc2[nH]c(NC(=O)OC)nc2c1 [Parbendazole*] (200 µM)	262 ± 39
Oc1ccc2cc(SSc3ccc4cc(O)ccc4c3)ccc2c1 [6-Hydroxy-2-naphthyl disulfide] (100 µM)	71.9 ± 1.4
CC1=C(/C=C/C(C)=C/C=C/C(C)=C/C=O)C(C)(C)CCC1 [13-cis-Retinal (Vitamin A aldehyde)] (100 µM)	188 ± 9.3
[Cl][Bi]([Cl])([c]1ccccc1)([c]1ccccc1)[c]1ccccc1 [Triphenylbismuthine dichloride] (10 µM)	15.8 ± 5
Cc1cccc(N(C)C(=S)Oc2ccc3c(c2)C2CCC3C2)c1 (stereo not given) [Tolciclate] (100 µM)	1.18 ± 1.2
COP(=O)(O)OP(=O)(O)OC [Dimethyl dihydrogen diphosphate] (200 µM)	-11.2 ± 2.4
O=c1cc(-c2ccccc2)oc2ccccc12 [Flavone] (200 µM)	62.9 ± 14
CC(C)=CCOc1ccc(/C=C/C(=O)c2ccc(OCC=C(C)C)cc2OCC(=O)O)cc1 [Sofalcone] (100 µM)	-27.7 ± 3.9
Sc1nc2ccccc2s1 [2-Mercaptobenzothiazole] (100 µM)	-13.7 ± 14
Clc1ccc2c(c1)Nc1ccccc1S2 [2-Chlorophenothiazine] (100 µM)	-15.3 ± 22
Oc1c(I)cc(Cl)c2cccnc12 [Clioquinol] (100 µM)	141 ± 67
Clc1nc(C(Cl)(Cl)Cl)c(Cl)c(Cl)c1Cl [2,3,4,5-Tetrachloro-6-(trichloromethyl)pyridine] (10 µM)	-4.98 ± 3.6
